In PubChem BioAssay (EPA / NIEHS):
Where “and” joins values, the source holds several entries; their conditions need not be identical. Equal entries are not always repeated. Records with an inconclusive call do not appear. Some compounds were tested as several samples or in several runs, with calls that do not always agree. Calls of active or inactive are those of the source. Rule for the calls, unless noted: active = hit-call score of the fitted dose curve at least 0.9, where 1 is the maximum; inactive = score below 0.9.

Assays:
[1] = read-out: Nuclear factor erythroid 2-related factor 2 (Homo sapiens) (UniProt Q16236); test: LTEA_HepaRG_NFE2L2: Life Technologies and Expression Analysis (LTEA) Assay for Nuclear factor erythroid 2-related factor 2 (NFE2L2) Transcription Factor using HepaRG (AID 2283527); conditions: mRNA level, 48 h; actives raise or lower the signal;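 note: TaqMan qRT-PCR transcript level normalised to ACTB GAPDH and POLR2A housekeeping genes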
How it was run: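 HepaRG, 48 h dosing, 8-pt half-log series from 100 uM in 0.5% DMSO, duplicates. Read-out: NFE2L2 mRNA by qRT-PCR (ACTB/GAPDH/POLR2A normalization). Bidirectional curve fit vs DMSO baseline.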

[2] = read-out: succinate dehydrogenase complex iron sulfur subunit B (SDHB), SDHB (gene 6390); test: LTEA_HepaRG_SDHB: Life Technologies and Expression Analysis (LTEA) Assay for succinate dehydrogenase complex iron sulfur subunit B (SDHB) using HepaRG (AID 2283528); conditions: mRNA level, 48 h; actives raise or lower the signal
How it was run: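 Readout is SDHB transcript level by qRT-PCR, normalised to three housekeeping genes and fitted bidirectionally against 0.5% DMSO vehicle. Human HepaRG cells were treated for 48 h at up to 100 uM.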

[3] = read-out: Signal transducer and activator of transcription 3 (Homo sapiens) (UniProt P40763); test: LTEA_HepaRG_STAT3: Life Technologies and Expression Analysis (LTEA) Assay for Signal transducer and activator of transcription (STAT3) using HepaRG (AID 2283529); conditions: mRNA level, 48 h; actives raise or lower the signal
How it was run: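 HepaRG, 48 h exposure, 8-pt half-log series (top 100 uM), 0.5% DMSO vehicle, duplicates. Readout: STAT3 transcript by Fluidigm qRT-PCR, housekeeping-normalized; bidirectional fit vs DMSO baseline.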

[4] = read-out: solute carrier (SLCO1B1), SLCO1B1 (gene 10599); test: LTEA_HepaRG_SLCO1B1: Life Technologies and Expression Analysis (LTEA) Assay for solute carrier (SLCO1B1) using HepaRG (AID 2283530); conditions: mRNA level, 48 h; actives raise or lower the signal
How it was run: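 Gain or loss of SLCO1B1 mRNA is fitted against the 0.5% DMSO vehicle in human HepaRG liver cells treated 48 h at up to 100 uM in half-log steps. Expression comes from qRT-PCR normalized to endogenous controls.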

[5] = read-out: sulfotransferase 2A1 (SULT2A1), SULT2A1 (gene 6822); test: LTEA_HepaRG_SULT2A1: Life Technologies and Expression Analysis (LTEA) Assay for sulfotransferase 2A1 (SULT2A1) using HepaRG (AID 2283531); conditions: mRNA level, 48 h; actives raise or lower the signal
How it was run: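 Cells were plated and cultured 48 h, switched to serum-free induction medium, then dosed in duplicate for 48 h (8 concentrations, max 100 uM). RNA was isolated and SULT2A1 expression measured by qRT-PCR; gain or loss of signal fitted relative to DMSO.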

[6] = read-out: Transforming Growth Factor (TGFA), TGFA (gene 7039); test: LTEA_HepaRG_TGFA: Life Technologies and Expression Analysis (LTEA) Assay for Transforming Growth Factor (TGFA) using HepaRG (AID 2283532); conditions: mRNA level, 48 h; actives raise or lower the signal
How it was run: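 qRT-PCR read-out of TGFA transcript, normalized to three housekeeping genes, fitted bidirectionally against 0.5% DMSO baseline. Human HepaRG cultures received chemicals for 48 h at eight half-log concentrations, top 100 uM.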

[7] = read-out: Transforming Growth Factor (TGFB1), TGFB1 (gene 7040); test: LTEA_HepaRG_TGFB1: Life Technologies and Expression Analysis (LTEA) Assay for Transforming Growth Factor (TGFB1) Transporter using HepaRG (AID 2283533); conditions: mRNA level, 48 h; actives raise or lower the signal
How it was run: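 Expression change of TGFB1 in human HepaRG cells is measured after a 48 h chemical exposure, up to 100 uM in 0.5% DMSO vehicle. Curves are fitted in both directions relative to the DMSO baseline.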

[8] = read-out: Tumor necrosis factor receptor 1 (TNFRSF1A), TNFRSF1A (gene 7132); test: LTEA_HepaRG_TNFRSF1A: Life Technologies and Expression Analysis (LTEA) Assay for Tumor necrosis factor receptor 1 (TNFRSF1A) using HepaRG (AID 2283535); conditions: mRNA level, 48 h; actives raise or lower the signal
How it was run: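 Expression of TNFRSF1A in human HepaRG liver cells was measured by qRT-PCR 48 h after chemical dosing (maximum 100 uM). Bidirectional curve fitting used 0.5% DMSO as baseline.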

[9] = read-out: Thyroid Hormone Responsive (THRSP), THRSP (gene 7069); test: LTEA_HepaRG_THRSP: Life Technologies and Expression Analysis (LTEA) Assay for Thyroid Hormone Responsive (THRSP) using HepaRG (AID 2283536); conditions: mRNA level, 48 h; actives raise or lower the signal
How it was run: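 qRT-PCR read-out (Fluidigm TaqMan), housekeeping-normalized (ACTB/GAPDH/POLR2A). HepaRG, 48 h chemical exposure, 8-pt half-log series from 100 uM in 0.5% DMSO, duplicates. Bidirectional curve fit vs 0.5% DMSO baseline.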

[10] = read-out: Cellular tumor antigen p53 (Homo sapiens) (UniProt P04637); test: LTEA_HepaRG_TP53: Life Technologies and Expression Analysis (LTEA) Assay for Tumor Protein P53 (TP53) using HepaRG (AID 2283537); conditions: mRNA level, 48 h; actives raise or lower the signal
How it was run: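 Read-out is TP53 transcript level by microfluidic qRT-PCR, normalised to three housekeeping genes and fitted bidirectionally against DMSO. Human HepaRG cells received compounds for 48 h, highest concentration 100 uM.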

[11] = read-out: UDP glucuronosyltransferase (UGT1A1), UGT1A1 (gene 54658); test: LTEA_HepaRG_UGT1A1: Life Technologies and Expression Analysis (LTEA) Assay for UDP glucuronosyltransferase (UGT1A1) using HepaRG (AID 2283538); conditions: mRNA level, 48 h; actives raise or lower the signal
How it was run: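 Cells are plated, cultured 48 h, switched to serum-free induction medium, then dosed 48 h at eight concentrations (max 100 uM, 0.5% DMSO). RNA is isolated and UGT1A1 expression measured by qRT-PCR; changes versus DMSO are fitted in both directions.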

[12] = read-out: X-box binding protein 1 (XBP1), XBP1 (gene 7494); test: LTEA_HepaRG_XBP1: Life Technologies and Expression Analysis (LTEA) Assay for X-box binding protein 1 (XBP1) using HepaRG (AID 2283540); conditions: mRNA level, 48 h; actives raise or lower the signal
How it was run: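 Human HepaRG monolayers receive test chemical for 48 h across an eight-point half-log series starting at 100 uM. XBP1 mRNA gain or loss is scored against DMSO by qRT-PCR.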

[13] = LTEA_HepaRG_LDH_cytotoxicity: Cytotoxicity Assessment in the Life Technologies and Expression Analysis (LTEA) Assay (AID 2283563; active = hit-call score of the fitted dose curve at least 0.9, where 1 is the maximum;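 for AC50: LDH activity released into spent culture medium as a marker of cell death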)
How it was run: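 Human HepaRG hepatic cells are treated with test chemicals for 48 h at up to 100 uM in 0.5% DMSO. Cytotoxicity is scored from medium LDH against the vehicle control.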

[14] = ATG_XTT_Cytotoxicity: Cytotoxicity Assessment in the Attagene TRANS-FACTORIAL HepG2 Assay (AID 2283584; active = hit-call score of the fitted dose curve at least 0.9, where 1 is the maximum)
How it was run: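 Transfect HepG2 with GAL4-UAS reporter units, dose compound, incubate 24 h, then measure viable cell number by XTT. Fit concentration response against DMSO baseline.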

[15] = TOX21_p53_BLA_p2_viability: Viability Assessment in the Tox21 HCT-116 p53 Agonism Beta-lactamase Assay, Phase 2 (AID 2283591; active = hit-call score of the fitted dose curve at least 0.9, where 1 is the maximum;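 note: compound exposure lasted 16 h at 37 °C; actives lower the ATP signal meaning cytotoxicity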)
How it was run: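 HCT116 p53-bla cells, 4000/well, dosed after 5 h plating (217-fold dilution of DMSO stocks) and incubated 16 h at 37C. Viability taken as cellular ATP by CellTiter-Glo luminescence after 30 min RT; signal loss marks cytotoxicity.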

[16] = target: Cellular tumor antigen p53 (Homo sapiens) (UniProt P04637); test: TOX21_p53_BLA_p2_ratio: Tox21 HCT-116 p53 Agonism Beta-lactamase Assay, Ratio, Phase 2 (AID 2283592; active = hit-call score of the fitted dose curve at least 0.9, where 1 is the maximum)
How it was run: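 Cleaved-to-uncleaved substrate ratio (460 vs 530 nm) measured in HCT116 cells with an inducible beta-lactamase reporter linked to p53 activity. Compounds incubated 16 h at 37C before 2 h room-temperature CCF4-AM loading.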

[17] = TOX21_p53_BLA_p3_viability: Viability Assessment in the Tox21 HCT-116 p53 Agonism Beta-lactamase Assay, Phase 3 (AID 2283593; active = hit-call score of the fitted dose curve at least 0.9, where 1 is the maximum;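 note: cells exposed to compound for 16 h before reading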)
How it was run: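 HCT116 cells, 4000/well, dosed 5 h after plating by pin transfer (217-fold dilution from DMSO stock) and incubated 16 h at 37C, 5% CO2. Viability read as ATP luminescence with CellTiter-Glo after 30 min at room temperature.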

[18] = target: Cellular tumor antigen p53 (Homo sapiens) (UniProt P04637); test: TOX21_p53_BLA_p3_ratio: Tox21 HCT-116 p53 Agonism Beta-lactamase Assay, Ratio, Phase 3 (AID 2283596; active = hit-call score of the fitted dose curve at least 0.9, where 1 is the maximum)
How it was run: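 Cells were seeded at 4000/well, rested 5 h at 37C, then dosed with DMSO compound solutions (217-fold dilution) for 16 h. CCF4-AM substrate was loaded for 2 h at room temperature, and the 460/530 nm emission ratio was fitted for gain of signal versus DMSO.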

Measured: AC50

Cellular tumor antigen p53 (Homo sapiens), sequence (P04637 whole entry, looked up): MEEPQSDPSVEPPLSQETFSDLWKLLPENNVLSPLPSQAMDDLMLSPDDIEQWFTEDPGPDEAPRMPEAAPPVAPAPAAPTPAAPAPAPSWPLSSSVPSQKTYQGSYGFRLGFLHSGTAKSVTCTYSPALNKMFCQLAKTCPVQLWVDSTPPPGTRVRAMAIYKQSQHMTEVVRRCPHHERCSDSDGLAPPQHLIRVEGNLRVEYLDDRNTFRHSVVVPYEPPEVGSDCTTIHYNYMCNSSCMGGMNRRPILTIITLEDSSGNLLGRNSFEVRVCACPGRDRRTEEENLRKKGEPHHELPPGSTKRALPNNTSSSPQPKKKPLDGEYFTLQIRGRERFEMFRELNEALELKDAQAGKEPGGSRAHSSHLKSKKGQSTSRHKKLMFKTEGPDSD
Nuclear factor erythroid 2-related factor 2 (Homo sapiens), sequence (Q16236 whole entry, looked up): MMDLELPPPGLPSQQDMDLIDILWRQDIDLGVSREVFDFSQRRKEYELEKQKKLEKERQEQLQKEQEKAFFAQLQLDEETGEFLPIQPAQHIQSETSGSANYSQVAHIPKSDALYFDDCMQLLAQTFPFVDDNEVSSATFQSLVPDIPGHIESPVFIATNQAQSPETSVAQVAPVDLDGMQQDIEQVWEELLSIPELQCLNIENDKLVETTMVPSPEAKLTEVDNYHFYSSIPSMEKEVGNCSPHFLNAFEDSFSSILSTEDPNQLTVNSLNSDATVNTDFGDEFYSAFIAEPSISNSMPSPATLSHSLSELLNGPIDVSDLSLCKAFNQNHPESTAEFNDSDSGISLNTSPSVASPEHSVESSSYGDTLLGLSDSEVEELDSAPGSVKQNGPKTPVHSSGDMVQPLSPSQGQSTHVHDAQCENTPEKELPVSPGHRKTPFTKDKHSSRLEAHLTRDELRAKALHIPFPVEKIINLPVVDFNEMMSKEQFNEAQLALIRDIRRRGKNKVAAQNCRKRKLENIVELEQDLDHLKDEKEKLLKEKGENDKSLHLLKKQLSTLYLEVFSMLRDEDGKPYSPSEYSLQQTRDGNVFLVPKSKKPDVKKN
Signal transducer and activator of transcription 3 (Homo sapiens), sequence (P40763 whole entry, looked up): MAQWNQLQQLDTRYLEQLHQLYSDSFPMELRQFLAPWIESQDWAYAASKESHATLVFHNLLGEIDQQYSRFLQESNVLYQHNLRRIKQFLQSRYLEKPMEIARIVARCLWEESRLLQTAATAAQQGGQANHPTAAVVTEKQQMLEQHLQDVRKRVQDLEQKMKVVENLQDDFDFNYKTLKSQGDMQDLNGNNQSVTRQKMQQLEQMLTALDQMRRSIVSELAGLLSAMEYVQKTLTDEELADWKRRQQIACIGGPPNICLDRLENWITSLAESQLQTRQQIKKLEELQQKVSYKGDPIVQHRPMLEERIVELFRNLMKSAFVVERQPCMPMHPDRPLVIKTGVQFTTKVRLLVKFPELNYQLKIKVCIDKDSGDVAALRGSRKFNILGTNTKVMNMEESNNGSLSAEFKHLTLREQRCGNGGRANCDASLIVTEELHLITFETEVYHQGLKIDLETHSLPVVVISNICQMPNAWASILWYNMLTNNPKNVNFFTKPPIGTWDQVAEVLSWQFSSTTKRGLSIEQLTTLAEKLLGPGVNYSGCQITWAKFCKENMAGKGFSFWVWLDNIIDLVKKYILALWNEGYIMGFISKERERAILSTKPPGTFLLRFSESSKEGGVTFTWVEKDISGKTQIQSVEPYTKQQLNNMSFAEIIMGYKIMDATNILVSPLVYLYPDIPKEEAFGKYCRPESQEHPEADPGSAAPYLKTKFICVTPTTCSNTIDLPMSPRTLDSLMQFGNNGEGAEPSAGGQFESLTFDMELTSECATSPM

CCCCCCCCCCCC(=O)OC
inactive: [1] | [2] | [3] | [4] | [5] | [6] | [7] | [8] | [9] | [10] | [11] | [12] | [13] | [14] | [15] | [16] | [17] | [18]

CCCCCCOCCO
inactive: [1] | [2] | [4] | [5] | [6] | [7] | [8] | [9] | [10] | [11] | [12] | [13] | [15] | [16] | [18]
active: [3] 9.92 µM

Nc1ccccc1N
inactive: [1] | [3] | [15] | [16] | [17] | [18]
active: [2] 85.1 µM | [4] 69.5 µM | [5] 85.9 µM | [6] 50 µM | [7] 29.6 µM | [8] 50 µM | [9] 50 µM | [10] 50 µM | [11] 85 µM | [12] 88.2 µM | [13] 68.6 µM | [18] 68.5 µM

COc1cccc2c1C(=O)c1c(O)c3c(c(O)c1C2=O)C[C@@](O)(C(=O)CO)C[C@@H]3O[C@H]1C[C@H](N)[C@H](O)[C@H](C)O1
inactive: [14] | [15] | [17]
active: [16] 98.2 nM and 390 nM | [18] 0.401 µM
